# PubChem BioAssay AID1159580 (chemical genetic matrix, 2015)
# Screen size: about 5,500 compounds; about 2,000 (36%) were called active. Roughly 18% stayed inconclusive and do not appear here. The list shows a part of the results. Unmarked numbers belong to inactive results. No stated cut-off is given here; in the data, active means normalized growth mostly below about 0.91 (no sharp cut-off); inconclusive means no clear call, values can overlap the other calls; inactive means mostly above about 0.92.
# Assay: chemical genetic growth profiling, strain panel (AID 1159580);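 further: tested at 20 µM; growth read once vehicle control cultures reached saturation at 30 °C; 1 = growth at the plate median or of vehicle wells; lower values mean less growth of the strain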
# Settings: growth OD
smiles,measurement,setting,value
OC(Cn1cncn1)(Cn1cncn1)c1ccc(F)cc1F,normalized growth,"S. cerevisiae deletion strains, locus YJL187C, strain SWE1, active compounds read low",1
same,normalized growth,"S. cerevisiae deletion strains, locus YJR043C, strain POL32, active compounds read low",0.988
same,normalized growth,"S. cerevisiae deletion strains, locus YJR075W, strain HOC1, active compounds read low",1.01
same,normalized growth,"S. cerevisiae deletion strains, locus YKL009W, strain mrt4, active compounds read low",0.994
same,normalized growth,"S. cerevisiae deletion strains, locus YKL068W, active compounds read low",0.996
same,normalized growth,"S. cerevisiae deletion strains, locus YKL085W, strain MDH1 (second series), active compounds read low",0.985
same,normalized growth,"S. cerevisiae deletion strains, locus YKL085W, strain MDH1, active compounds read low",0.985
same,normalized growth,"S. cerevisiae deletion strains, locus YKL160W, strain elf1, active compounds read low",0.992
same,normalized growth,"S. cerevisiae deletion strains, locus YKL190W, strain CNB1, active compounds read low",0.997
same,normalized growth,"S. cerevisiae deletion strains, locus YKR001C, strain vps1, active compounds read low",1.05
same,normalized growth,"S. cerevisiae deletion strains, locus YKR026C, strain gcn3, active compounds read low",0.999
same,normalized growth,"S. cerevisiae deletion strains, locus YKR091W, strain srl3, active compounds read low",1.01
same,normalized growth,"S. cerevisiae deletion strains, locus YLL001W, strain dnm1, active compounds read low",1.01
same,normalized growth,"S. cerevisiae deletion strains, locus YLL026W, active compounds read low",0.999
same,normalized growth,"S. cerevisiae deletion strains, locus YLL041C, strain sdh2, active compounds read low",1.01
same,normalized growth,"S. cerevisiae deletion strains, locus YLR027C, strain aat2, active compounds read low",1
same,normalized growth,"S. cerevisiae deletion strains, locus YLR039C, strain RIC1, active compounds read low",0.635 (active)
same,normalized growth,"S. cerevisiae deletion strains, locus YLR058C, strain SHM2, active compounds read low",1
same,normalized growth,"S. cerevisiae deletion strains, locus YLR102C, strain apc9, active compounds read low",1
same,normalized growth,"S. cerevisiae deletion strains, locus YLR221C, strain rsa3, active compounds read low",0.996
same,normalized growth,"S. cerevisiae deletion strains, locus YLR258W, strain gsy2, active compounds read low",1
same,normalized growth,"S. cerevisiae deletion strains, locus YLR262C, strain YPT6 (second series), active compounds read low",0.465 (active)
same,normalized growth,"S. cerevisiae deletion strains, locus YLR262C, strain YPT6, active compounds read low",0.634
same,normalized growth,"S. cerevisiae deletion strains, locus YLR268W, strain sec22, active compounds read low",0.969
same,normalized growth,"S. cerevisiae deletion strains, locus YLR320W, strain mms22, active compounds read low",0.956
same,normalized growth,"S. cerevisiae deletion strains, locus YLR330W, strain CHS5, active compounds read low",0.99
same,normalized growth,"S. cerevisiae deletion strains, locus YLR342W, strain FKS1 (second series), active compounds read low",1
same,normalized growth,"S. cerevisiae deletion strains, locus YLR342W, strain FKS1, active compounds read low",1.01
same,normalized growth,"S. cerevisiae deletion strains, locus YLR357W, strain rsc2, active compounds read low",1.02
same,normalized growth,"S. cerevisiae deletion strains, locus YLR370C, strain arc18, active compounds read low",1
same,normalized growth,"S. cerevisiae deletion strains, locus YLR371W, strain rom2, active compounds read low",1
same,normalized growth,"S. cerevisiae deletion strains, locus YLR384C, strain iki3, active compounds read low",1
same,normalized growth,"S. cerevisiae deletion strains, locus YLR418C, strain cdc73, active compounds read low",1.01
same,normalized growth,"S. cerevisiae deletion strains, locus YML016C, strain PPZ1, active compounds read low",0.998
same,normalized growth,"S. cerevisiae deletion strains, locus YML032C, strain rad52, active compounds read low",0.995
same,normalized growth,"S. cerevisiae deletion strains, locus YML120C, strain ndi1, active compounds read low",1
same,normalized growth,"S. cerevisiae deletion strains, locus YML124C, strain tub3, active compounds read low",1
same,normalized growth,"S. cerevisiae deletion strains, locus YMR058W, strain fet3, active compounds read low",0.987
same,normalized growth,"S. cerevisiae deletion strains, locus YMR078C, strain ctf18, active compounds read low",0.992
same,normalized growth,"S. cerevisiae deletion strains, locus YMR125W, strain sto1, active compounds read low",1.03
same,normalized growth,"S. cerevisiae deletion strains, locus YMR129W, active compounds read low",1.01
same,normalized growth,"S. cerevisiae deletion strains, locus YMR205C, strain PFK2, active compounds read low",0.988
same,normalized growth,"S. cerevisiae deletion strains, locus YMR223W, strain ubp8, active compounds read low",0.98
same,normalized growth,"S. cerevisiae deletion strains, locus YMR231W, strain pep5, active compounds read low",0.943
same,normalized growth,"S. cerevisiae deletion strains, locus YMR263W, strain SAP30, active compounds read low",0.988
same,normalized growth,"S. cerevisiae deletion strains, locus YMR307W, strain GAS1, active compounds read low",1.25
same,normalized growth,"S. cerevisiae deletion strains, locus YNL067W, strain RPL9B, active compounds read low",1.03
same,normalized growth,"S. cerevisiae deletion strains, locus YNL071W, strain lat1, active compounds read low",1
same,normalized growth,"S. cerevisiae deletion strains, locus YNL128W, strain TEP1, active compounds read low",0.965
same,normalized growth,"S. cerevisiae deletion strains, locus YNL209W, strain ssb2, active compounds read low",1.01
same,normalized growth,"S. cerevisiae deletion strains, locus YNL233W, strain BNI4, active compounds read low",1.01
same,normalized growth,"S. cerevisiae deletion strains, locus YNL248C, strain rpa49, active compounds read low",0.994
same,normalized growth,"S. cerevisiae deletion strains, locus YNL250W, strain rad50, active compounds read low",0.976
same,normalized growth,"S. cerevisiae deletion strains, locus YNL271C, strain bni1, active compounds read low",0.98
same,normalized growth,"S. cerevisiae deletion strains, locus YNL298W, strain CLA4, active compounds read low",0.958
same,normalized growth,"S. cerevisiae deletion strains, locus YNL307C, strain MCK1, active compounds read low",1.01
same,normalized growth,"S. cerevisiae deletion strains, locus YNL322C, strain KRE1 (second series), active compounds read low",0.996
same,normalized growth,"S. cerevisiae deletion strains, locus YNR049C, strain mso1, active compounds read low",1.01
same,normalized growth,"S. cerevisiae deletion strains, locus YNR052C, strain pop2, active compounds read low",0.979
same,normalized growth,"S. cerevisiae deletion strains, locus YOL006C, strain TOP1, active compounds read low",0.971
same,normalized growth,"S. cerevisiae deletion strains, locus YOL012C, strain htz1",1.07
same,normalized growth,"S. cerevisiae deletion strains, locus YOL147C, strain pex11, active compounds read low",1.01
same,normalized growth,"S. cerevisiae deletion strains, locus YOR001W, strain rrp6, active compounds read low",0.994
same,normalized growth,"S. cerevisiae deletion strains, locus YOR061W, strain CKA2, active compounds read low",1
same,normalized growth,"S. cerevisiae deletion strains, locus YOR069W, strain VPS5, active compounds read low",0.992
same,normalized growth,"S. cerevisiae deletion strains, locus YOR070C, strain gyp1, active compounds read low",0.998
same,normalized growth,"S. cerevisiae deletion strains, locus YOR080W, strain dia2, active compounds read low",0.987
same,normalized growth,"S. cerevisiae deletion strains, locus YOR083W, strain WHI5, active compounds read low",0.997
same,normalized growth,"S. cerevisiae deletion strains, locus YOR106W, strain vam3, active compounds read low",0.964
same,normalized growth,"S. cerevisiae deletion strains, locus YOR136W, strain idh2, active compounds read low",0.979
same,normalized growth,"S. cerevisiae deletion strains, locus YOR144C, strain elg1, active compounds read low",1
same,normalized growth,"S. cerevisiae deletion strains, locus YOR184W, strain ser1, active compounds read low",0.964
same,normalized growth,"S. cerevisiae deletion strains, locus YOR265W, strain rbl2, active compounds read low",1
same,normalized growth,"S. cerevisiae deletion strains, locus YOR270C, strain vph1, active compounds read low",0.977
same,normalized growth,"S. cerevisiae deletion strains, locus YOR290C, strain snf2, active compounds read low",1.01
same,normalized growth,"S. cerevisiae deletion strains, locus YOR316C, strain cot1, active compounds read low",0.991
same,normalized growth,"S. cerevisiae deletion strains, locus YPL051W, strain arl3, active compounds read low",0.995
same,normalized growth,"S. cerevisiae deletion strains, locus YPL078C, strain atp4, active compounds read low",0.992
same,normalized growth,"S. cerevisiae deletion strains, locus YPL106C, strain sse1, active compounds read low",0.341 (active)
same,normalized growth,"S. cerevisiae deletion strains, locus YPL240C, strain hsp82, active compounds read low",0.998
same,normalized growth,"S. cerevisiae deletion strains, locus YPL241C, strain CIN2, active compounds read low",0.997
same,normalized growth,"S. cerevisiae deletion strains, locus YPR119W, strain clb2, active compounds read low",0.988
same,normalized growth,"S. cerevisiae deletion strains, locus YPR141C, strain kar3, active compounds read low",0.989
same,normalized growth,"S. cerevisiae deletion strains, locus YPR163C, strain tif3, active compounds read low",0.995
same,normalized growth,"S. cerevisiae deletion strains, locus YPR167C, strain met16, active compounds read low",0.98
same,normalized growth,"S. cerevisiae deletion strains, strain wtn01, active compounds read low",0.981
same,normalized growth,"S. cerevisiae strains, strain wild type, active compounds read low",1
